Here are results for 17 compounds from publication PMC5540273 (PLoS ONE, 2017).

Some test systems named below: EPHA4; EPHA5; EPHA6; EPHA7; EPHA8; EPHB1; EPHB2; EPHB3; EPHB4; EPHB6.
What all share (settings): concentration: 1 μM, replicates: in singlicate; n = 1
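Further: KINOMEscan kinase panel screen.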

Regarding `CCn1c(-c2cccnc2O)nc2cnccc21` [SB-736715], the “%Inh” value in the assay with EPHA4, in the assay with EPHA5, in the assay on EPHA6, in the assay on EPHA7, in the assay with EPHA8 and with EPHB1 was 0% throughout. Further, the “%Inh” value in the assay on EPHB2 was 6%; in the assay on EPHB3, 0%; in the assay with EPHB4 it was 0%; in the assay on EPHB6 it was 0%.
On to `COc1ccc(Nc2nccc(NCCNC(=O)Nc3ccccc3F)n2)cc1` [GSK1379901], for which the “%Inh” value with EPHA4 turned out to be 14%; in the assay with EPHA5, 0%; with EPHA6, 6%; in the assay with EPHA7, 7%; in the assay with EPHA8, 25%; in the assay on EPHB1 it was 0%. The “%Inh” value in the assay with EPHB2 is on record as 0%; in the assay with EPHB3 it was 27%; with EPHB4, 32%; with EPHB6 it was 4%.
Consider `COc1cc2nccc(Nc3ccc(NC(=O)c4ccc(C)cc4)c(O)c3)c2cc1OC.Cl` [GW440132], for which the “%Inh” value with EPHA4 worked out at 0%; in the assay with EPHA5, 0%; with EPHA6, 3%; in the assay with EPHA7 it was 2%; with EPHA8 it was 5%; in the assay on EPHB1 it was 6%. The “%Inh” value in the assay on EPHB2 is recorded as 0%; with EPHB3, 12%; with EPHB4, 10%; with EPHB6 it was 19%.
For the compound `CS(=O)(=O)c1ccc(-c2nc3n(c2-c2ccncc2)CCC3)cc1` [SKF-105942], the “%Inh” value with EPHA4 is 20%; with EPHA5 it was 0%; in the assay on EPHA6, 8%; in the assay on EPHA7, 10%; with EPHA8, 13%; in the assay on EPHB1, 8%. In addition, the “%Inh” value was determined as 9% in the assay on EPHB2, 14% in the assay with EPHB3, 32% with EPHB4 and 0% with EPHB6.
Turning to `Cc1ccccc1-n1cnc2c(N)ncnc21` [SKF-97510], the “%Inh” value in the assay on EPHA4 came out at 4%; in the assay on EPHA5 it was 0%; with EPHA6, 0%; in the assay on EPHA7, 0%; in the assay with EPHA8, 0%; with EPHB1 it was 1%. Moreover, the “%Inh” value with EPHB2 is given as 0%; with EPHB3, 0%; with EPHB4, 0%; with EPHB6, 7%.
Consider `COc1cc2ncnc(Nc3ccc4nc(-c5ccccc5)[nH]c4c3)c2cc1OC.Cl` [GW282450], for which the “%Inh” value turned out to be 0% with EPHA4; 0% with EPHA5; 0% in the assay on EPHA6; 0% in the assay with EPHA7; 0% in the assay with EPHA8; 38% with EPHB1. For the same compound, the “%Inh” value in the assay with EPHB2 is listed as 1%; in the assay on EPHB3 it was 3%; in the assay on EPHB4, 22%; in the assay with EPHB6, 18%.
As for `COc1ccccc1CNC(=O)c1cc(C(=O)c2ccccc2C)c[nH]1` [GSK364507], the “%Inh” value amounted to 5% in the assay with EPHA4; 0% in the assay on EPHA5; 0% with EPHA6; 8% with EPHA7; 19% in the assay on EPHA8; 25% in the assay on EPHB1. Further, the “%Inh” value in the assay with EPHB2 is on record as 0%; in the assay with EPHB3, 6%; in the assay with EPHB4, 20%; in the assay with EPHB6, 11%.
`CN1C(=O)C(Nc2ccc(Cl)c(C(=O)O)c2)=C(c2ccc(Cl)cc2)C1=O` [SB-404290]: the “%Inh” value in the assay with EPHA4 was determined as 1%; with EPHA5, 0%; with EPHA6, 2%; with EPHA7 it was 2%; with EPHA8, 19%; with EPHB1, 9%. The “%Inh” value with EPHB2 was 0%; in the assay with EPHB3, 7%; in the assay on EPHB4, 0%; with EPHB6, 28%.
Take `Cl.O=C(Nc1cccc(-c2nn3ncccc3c2-c2ccnc(Nc3cccnc3)n2)c1)c1c(F)cccc1F` [GSK312879]: the “%Inh” value with EPHA4 worked out at 1%; in the assay on EPHA5, 0%; with EPHA6 it was 1%; with EPHA7, 7%; in the assay on EPHA8 it was 27%; in the assay on EPHB1 it was 13%. In addition, the “%Inh” value in the assay on EPHB2 is 0%; with EPHB3, 0%; in the assay with EPHB4, 12%; in the assay with EPHB6 it was 10%.
For `Cc1cccc(-c2nc(Nc3ccncc3)c3ccccc3n2)n1` [GW855857], the “%Inh” value in the assay on EPHA4 is listed as 18%; in the assay on EPHA5, 0%; in the assay on EPHA6, 0%; with EPHA7 it was 0%; in the assay with EPHA8, 7%; with EPHB1, 3%. Further, the “%Inh” value was 16% in the assay on EPHB2, 11% in the assay with EPHB3, 26% in the assay with EPHB4 and 0% in the assay with EPHB6.
Regarding `COc1ccc2nc(-c3cccc(C)n3)nc(Nc3ccncc3)c2c1` [GSK204919], the “%Inh” value in the assay with EPHA4 was 23%; in the assay on EPHA5, 0%; with EPHA6, 18%; with EPHA7 it was 0%; in the assay with EPHA8, 9%; in the assay on EPHB1, 6%. The “%Inh” value in the assay on EPHB2 is on record as 0%; with EPHB3, 14%; in the assay with EPHB4, 15%; in the assay on EPHB6 it was 0%.
As for `Cn1ccc2ncnc(Oc3ccc(NC(=O)Nc4ccccc4)cc3)c21`, the “%Inh” value in the assay with EPHA4 worked out at 0%; with EPHA5 it was 0%; with EPHA6 it was 18%; with EPHA7, 0%; in the assay with EPHA8 it was 0%; in the assay with EPHB1, 0%. The “%Inh” value in the assay with EPHB2 was 1%; in the assay with EPHB3 it was 22%; with EPHB4, 6%; with EPHB6, 35%.
For `COC(=O)c1c(-c2ccccc2)c2cc(C(=O)O)ccc2c(=O)n1Cc1ccccc1`, the “%Inh” value in the assay on EPHA4 is recorded as 0%; in the assay on EPHA5 it was 0%; in the assay with EPHA6, 0%; with EPHA7, 0%; in the assay with EPHA8, 0%; in the assay on EPHB1 it was 6%. In addition, the “%Inh” value was found to be 12% in the assay on EPHB2, 0% in the assay with EPHB3, 0% in the assay on EPHB4 and 0% in the assay on EPHB6.
`O=C(Nc1n[nH]c2nc(-c3nccs3)c(Br)cc12)C1CCCC1` [SB-742609]: the “%Inh” value with EPHA4 amounted to 25%; with EPHA5, 0%; with EPHA6 it was 20%; with EPHA7 it was 10%; with EPHA8, 14%; in the assay with EPHB1, 0%. Also, the “%Inh” value is given as 0% with EPHB2, 26% with EPHB3, 10% in the assay with EPHB4 and 46% in the assay with EPHB6.
For the compound `COc1cc(Nc2nccc(N3CCC(NC(=O)Nc4cc(C)ccc4C)C3)n2)cc(OC)c1OC` (centres unmarked) [GSK1379762], the “%Inh” value is recorded as 26% with EPHA4; 0% with EPHA5; 18% in the assay with EPHA6; 25% with EPHA7; 33% in the assay on EPHA8; 12% in the assay with EPHB1. In addition, the “%Inh” value in the assay on EPHB2 was determined as 0%; in the assay with EPHB3 it was 16%; with EPHB4 it was 4%; in the assay on EPHB6 it was 89%.
For `COC(=O)c1c(-c2ccccc2)c2cc(OC)ccc2c(=O)n1Cc1ccccc1`, the “%Inh” value in the assay with EPHA4 is on record as 35%; in the assay on EPHA5, 1%; in the assay on EPHA6, 43%; in the assay with EPHA7, 0%; with EPHA8, 1%; in the assay on EPHB1, 0%. The “%Inh” value in the assay with EPHB2 is on record as 23%; with EPHB3 it was 35%; in the assay on EPHB4, 27%; in the assay with EPHB6 it was 0%.
On to `COc1ccc(Nc2nccc(-c3cccc(NC(=O)c4cc5cc(F)ccc5[nH]4)c3)n2)cc1` [GSK1229782], for which the “%Inh” value with EPHA4 is 6%; in the assay with EPHA5 it was 0%; in the assay on EPHA6 it was 11%; with EPHA7, 10%; with EPHA8, 26%; with EPHB1, 32%. In addition, the “%Inh” value was found to be 14% in the assay with EPHB2, 25% in the assay on EPHB3, 32% with EPHB4 and 25% in the assay on EPHB6.
